A short description of test [1]: Cell Viability - SK-N-SH (AID 435; calls by dose curve; note: potency is the fitted concentration of half-maximal effect). The conditions noted are these: SK-N-SH neuroblastoma cell viability qHTS. An outline of the steps: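 qHTS cytotoxicity: CellTiter-Glo ATP luminescence after 40 h compound exposure of human neuroblastoma SK-N-SH cells at 37 °C. AC50 derived by Hill-equation fitting, with DMSO as basal and 100 uM tamoxifen as full inhibition.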
Test [2] can be described thus: Cell Viability - N2a (AID 540).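 Note: plate controls were DMSO alone for no effect and tamoxifen control for full effect; nearly all actives have a fitted effect of over 45% in size.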 To be noted: N2a mouse neuroblastoma cell viability; activity change, negative = cytotoxicity: at 92.2 µM (top of the series). An outline of the steps:
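In this qHTS cytotoxicity screen, ATP-dependent luciferase luminescence reports viable N2a cells after a 40 hr compound exposure in complete culture medium. Potencies are AC50 values from standard Hill equation fits.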

Test [3] in a line: Cellular Toxicity (caspase-3) Jurkat (AID 655).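 Note: cells exposed to compound for 16 h at 37 °C before reading.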 The conditions noted are these: Jurkat caspase-3 activation, luminescence; caspase-3 activation: at 92.2 µM (top of the series), DMSO = 0%, tamoxifen = 100%. Summed up: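 Luminescent Caspase-Glo 3/7 read-out (20 min, room temperature) after 16 h compound treatment at 37 C of 5000 Jurkat cells per well. AC50 derived by Hill-equation fitting, scaled between DMSO basal and 100 uM tamoxifen stimulation.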

Test [4] in a line: Cellular Toxicity (caspase-3) MRC-5 (AID 659). The conditions noted are these: MRC-5 cells, luminescence, normalized: DMSO 0%, 10 µM staurosporine 100%; series mostly up to 91.7 µM. An outline of the steps: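 Luminescent Caspase-Glo 3/7 read-out (1 h, room temperature) after a 16 h, 37 °C compound exposure of MRC-5 lung fibroblasts at 1500 cells/well. Concentration-response AC50 from Hill equation; 0% DMSO, 100% 10 uM staurosporine.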

The nature of test [5]: Cell Viability - LYMP2-005 (AID 967).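 Note: plate controls were DMSO only for no effect and 92 µM tetraoctylammonium bromide control for full effect.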 The conditions noted are these: LYMP2-005 lymphoblastoid cell viability; series mostly up to 92.2 µM. Summed up: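 LYMP2-005 human lymphoblastoid cells (2500/well) were treated with compounds for 24 h at 37 C. Intracellular ATP was then measured by CellTiter-Glo luminescence after 30 min at room temperature. AC50 values came from Hill-equation fits of qHTS concentration-response data.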

Test [6] in a line: Cell Viability - LYMP2-002 (AID 977).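 Note: plate controls were DMSO only for no effect and 92 µM tetraoctylammonium bromide for full effect.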 To be noted: LYMP2-002 lymphoblastoid cell viability, qHTS; series mostly up to 92.2 µM. An outline of the steps:
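Human lymphoblastoid cells (2500/well) in complete medium were preincubated 5 hr at 37 C, then exposed to compounds for 24 hr at 37 C. Intracellular ATP was read by CellTiter-Glo luminescence; AC50 came from Hill-equation concentration-response fits.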
Background: Quantitative high-throughput screening tests each substance at several concentrations.

A short description of test [7]: Cell Viability - LYMP2-010 (AID 981). Note: % is set by controls: 0 for no effect and ±100 for the full control effect; nearly all actives have a fitted effect of over 55% in size. To be noted: LYMP2-010 lymphoblastoid cell viability, qHTS; series mostly up to 92.2 µM. Summed up:
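This 24 hr viability screen uses LYMP2-010 lymphoblastoid cells, quantifies ATP via luciferase luminescence, and derives AC50 from Hill fits of qHTS concentration-response data.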

The nature of test [8]: Cell Viability - LYMP2-020 (AID 986).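 Note: plate controls were DMSO only for no effect and tetraoctylammonium bromide at 92 µM for full effect; nearly all actives have a fitted effect of over 55% in size.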 The conditions noted are these: series mostly up to 92.2 µM. An outline of the steps: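 Cells at 2500 per well receive a 24 hr compound exposure at 37 C. Viability is measured as ATP-dependent luciferase luminescence, with AC50 modeled from qHTS concentration-response curves.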
The nature of test [9]: Cell Viability - LYMP2-022 (AID 987).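 Note: 0% = DMSO alone and full effect = tetraoctylammonium bromide at 92 µM; nearly all actives have a fitted effect of over 55% in size.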 The conditions noted are these: LYMP2-022 lymphoblastoid cell viability; series mostly up to 92.2 µM. Summed up:
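In this qHTS cytotoxicity screen, compound titrations were incubated 24 hr at 37 C with human lymphoblastoid cells in complete medium. Luciferase-based ATP luminescence provided the viability signal.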

In test [10] the target is Thyroid hormone receptor beta (Homo sapiens) (UniProt P10828). Kind of test: qHTS assay for small molecule agonists of thyroid hormone receptor beta signaling (AID 588545; calls by dose curve). The conditions noted are these: TR-UAS-bla GripTite HEK 293, beta-lactamase ratio, agonist mode, 18 h; series mostly up to 76.7 µM. Summed up:
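HEK 293 TR-UAS-bla; agonist mode; 18 hrs, 37 C; CCF4, ex 405/em 460 and 530 nm; norm. T3 10 nM = 100%, DMSO = 0%; Hill fit → EC50, efficacy.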

Test [11] in a line: qHTS assay for small molecule antagonists of retinoid X receptor alpha signaling (AID 588546; active = well fitted inhibition curve with a large enough effect in the signal ratio, with a control signal flat, not every such curve was filed as active; the % refers to the signal ratio;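 note: cells stimulated with 9-cis-retinoic acid as agonist; % is set by controls: 0 for no effect and ±100 for the full control effect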). To be noted: HEK293T RXRa-UAS-bla, beta-lactamase ratio, antagonist mode; measured here: W530 green channel, cytotoxicity proxy. Summed up:
(§1)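 Beta-lactamase reporter inhibition, read as CCF4 fluorescence ratio (ex 405, em 460/530 nm) after 2 h at RT. HEK293T UAS-bla cells, 2500/well, were stimulated with 9-cis-RA at 500 or 100 nM final alongside test compound for 18 h at 37 C.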

Test [12] deals with Retinoic acid receptor RXR-alpha (Homo sapiens) (UniProt P19793). The test is described as above. To be noted: HEK293T RXRa-UAS-bla, beta-lactamase ratio, antagonist mode. An outline of the steps:
as §1

Test [13] deals with Thyroid hormone receptor beta (Homo sapiens) (UniProt P10828). Briefly: qHTS assay for small molecule antagonists of thyroid hormone receptor beta signaling (AID 588547; active = well fitted inhibition curve with a large enough effect in the signal ratio, with a control signal flat, not every such curve was filed as active; the % refers to the signal ratio;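 note: cells stimulated with 0.4 nM T3 agonist during compound exposure; % is set by controls: 0 for no effect and ±100 for the full control effect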). To be noted: TR-UAS-bla HEK293, beta-lactamase ratio, antagonist mode, 18 h. Summed up: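 Inhibition of T3-driven (0.4nM final) beta-lactamase reporter activity was measured over 0.59 nM to 92 uM compound after 18 h at 37 C. The cells were GripTite HEK293 TR-UAS-bla in charcoal/dextran-stripped serum, with CCF4 ratio read-out and IC50 from Hill fits.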

The target of test [14] is Tumor necrosis factor (Homo sapiens) (UniProt P01375). Kind of test: qHTS assay to identify small molecules that stimulate Tumor Necrosis Factor-alpha (TNF-alpha) secretion (AID 651757; active = well fitted curve in the direction sought with a large enough effect in the signal ratio; the % refers to the signal ratio; note: 0% is about no effect). To be noted: Human cells, HTRF 665/615 ratio; series mostly up to 92.2 µM. Summed up:
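Using 3000 THP-1 cells per well, compounds and controls were applied for 17 hrs at 37 C. Detection followed with two labeled anti-TNF-alpha antibodies (cryptate donor, XL665 acceptor) for 3 hr at room temperature, measured by TR-FRET.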

Test [15] is described as follows: Cell Viability - Renal Proximal Tubule (AID 545).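 Note: cells exposed to compound for 40 hours; nearly all actives have a fitted effect of over 40% in size.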 To be noted: renal proximal tubule cells viability; series mostly up to 91.7 µM. An outline of the steps: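 Viability taken as intracellular ATP (CellTiter-Glo luminescence) after 40 hr, 37 °C compound treatment of primary proximal tubule cells from rat kidney, 1000 cells/well; Hill-equation fits of qHTS concentration-response data gave AC50.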

Test [16] deals with Cytochrome P450 3A4 (Homo sapiens) (UniProt P08684). Briefly: qHTS Assay for Inhibitors and Substrates of Cytochrome P450 3A4 (AID 884). Note: nearly all actives have a fitted effect of over 50% in size. Note: potency is the fitted concentration of half-maximal effect. The conditions noted are these: recombinant CYP3A4, Luciferin-PPXE luminescence; series mostly up to 57.1 µM. An outline of the steps:
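Luminescent readout of luciferin produced by CYP3A4 (20 nM) dealkylation of Luciferin-PPXE, 25 uM (its KM). NADPH-driven reaction ran 60 min at RT after 10 min compound preincubation; data scaled to 57 uM ketoconazole as 100% inhibition.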

The nature of test [17]: Cell Viability - LYMP2-001 (AID 921).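 Note: 0% = DMSO only and full inhibition = tetraoctylammonium bromide control wells; nearly all actives have a fitted effect of over 70% in size.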 To be noted: LYMP2-001 lymphoblastoid cell viability; series mostly up to 92.2 µM. Summed up:
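Cellular ATP loss read by luciferase luminescence after 24 h compound exposure at 37 C in complete medium. LYMP2-001 lymphoblastoid cells, 2500/well; qHTS concentration-response data fitted with Hill equation for AC50.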

The nature of test [18]: MultiTox-Fluor Cytotoxicity Assay - LYMP1-002 - Dead Cells (AID 960).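 Note: 0% = DMSO and 100% = tetraoctylammonium bromide; nearly all actives have a fitted effect of over 60% in size.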 The conditions noted are these: LYMP1-002 lymphoblastoid cells, dead-cell protease fluorescence; series mostly up to 46.1 µM. Summed up: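 Concentration-dependent increases in membrane-leaked protease activity are quantified in LYMP1-002 cells after 16 hr treatment; values are normalized against DMSO and tetraoctylammonium bromide (15 uM) controls and AC50 derived by Hill modeling.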

Test [19] can be described thus: Cell Viability - LYMP2-015 (AID 971).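 Note: 0% = DMSO only and full effect = 92 µM tetraoctylammonium bromide; nearly all actives have a fitted effect of over 55% in size.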 The conditions noted are these: LYMP2-015 lymphoblastoid cell viability; series mostly up to 92.2 µM. An outline of the steps:
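AC50 values reflect Hill-model fits of ATP-based luminescence (CellTiter-Glo) from a human lymphoblastoid line, 2500 cells/well, treated 24 hr at 37 C.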

Test [20] is described as follows: qHTS assay for small molecule agonists of retinoid X receptor alpha signaling (AID 588544). To be noted: HEK293T RXRa-UAS-bla, beta-lactamase reporter, 18 h; 530 nm emission.

Here are results for 4 compounds from PubChem BioAssay (NCATS).

Structures are written as SMILES. Where “and” joins values, the source holds several entries; their conditions need not be identical. Identical values can stand only once. Records with an inconclusive call do not appear. Calls of active or inactive are those of the source. Unless noted, calls come from the whole dose curve; as a rule, active = well fitted curve in the direction sought with a large enough effect; inconclusive = small, poorly fitted or top-dose-only effect, or another doubt; inactive = no such curve, though single readings can be large; an effect the other way counts as inactive or inconclusive.

Sequence of Tumor necrosis factor (Homo sapiens) (P01375 whole entry, looked up): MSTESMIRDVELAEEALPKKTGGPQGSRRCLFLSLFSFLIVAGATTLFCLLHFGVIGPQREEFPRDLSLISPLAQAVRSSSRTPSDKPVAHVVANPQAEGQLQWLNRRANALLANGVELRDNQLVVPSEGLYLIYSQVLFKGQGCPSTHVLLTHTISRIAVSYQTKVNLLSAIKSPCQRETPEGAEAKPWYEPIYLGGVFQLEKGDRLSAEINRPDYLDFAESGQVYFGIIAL
Sequence of Retinoic acid receptor RXR-alpha (Homo sapiens) (P19793 whole entry, looked up): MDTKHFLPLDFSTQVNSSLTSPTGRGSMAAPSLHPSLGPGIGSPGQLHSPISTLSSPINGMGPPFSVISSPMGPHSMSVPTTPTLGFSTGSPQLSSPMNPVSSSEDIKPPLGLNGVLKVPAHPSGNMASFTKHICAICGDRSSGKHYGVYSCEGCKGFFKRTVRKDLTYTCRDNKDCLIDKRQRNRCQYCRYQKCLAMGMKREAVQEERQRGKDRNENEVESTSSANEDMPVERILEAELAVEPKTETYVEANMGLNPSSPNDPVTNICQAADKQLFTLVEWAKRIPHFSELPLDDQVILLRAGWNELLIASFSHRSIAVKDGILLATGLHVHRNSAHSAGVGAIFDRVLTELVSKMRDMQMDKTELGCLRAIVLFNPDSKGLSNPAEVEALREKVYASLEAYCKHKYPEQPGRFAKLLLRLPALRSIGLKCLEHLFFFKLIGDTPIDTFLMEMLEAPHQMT
Sequence of Thyroid hormone receptor beta (Homo sapiens) (P10828 whole entry, looked up): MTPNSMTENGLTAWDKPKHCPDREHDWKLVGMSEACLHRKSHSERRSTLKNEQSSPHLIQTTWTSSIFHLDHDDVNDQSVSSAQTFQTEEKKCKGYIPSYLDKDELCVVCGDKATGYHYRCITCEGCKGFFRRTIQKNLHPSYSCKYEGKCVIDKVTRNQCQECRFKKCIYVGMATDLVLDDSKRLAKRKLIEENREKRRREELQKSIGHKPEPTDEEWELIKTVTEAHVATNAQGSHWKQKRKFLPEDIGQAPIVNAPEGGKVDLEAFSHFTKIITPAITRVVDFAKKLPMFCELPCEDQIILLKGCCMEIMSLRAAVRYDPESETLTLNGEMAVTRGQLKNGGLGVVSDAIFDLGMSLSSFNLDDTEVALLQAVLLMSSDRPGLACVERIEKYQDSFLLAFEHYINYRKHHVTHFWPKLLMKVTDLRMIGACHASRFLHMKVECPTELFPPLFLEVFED
Sequence of Cytochrome P450 3A4 (Homo sapiens) (P08684 whole entry, looked up): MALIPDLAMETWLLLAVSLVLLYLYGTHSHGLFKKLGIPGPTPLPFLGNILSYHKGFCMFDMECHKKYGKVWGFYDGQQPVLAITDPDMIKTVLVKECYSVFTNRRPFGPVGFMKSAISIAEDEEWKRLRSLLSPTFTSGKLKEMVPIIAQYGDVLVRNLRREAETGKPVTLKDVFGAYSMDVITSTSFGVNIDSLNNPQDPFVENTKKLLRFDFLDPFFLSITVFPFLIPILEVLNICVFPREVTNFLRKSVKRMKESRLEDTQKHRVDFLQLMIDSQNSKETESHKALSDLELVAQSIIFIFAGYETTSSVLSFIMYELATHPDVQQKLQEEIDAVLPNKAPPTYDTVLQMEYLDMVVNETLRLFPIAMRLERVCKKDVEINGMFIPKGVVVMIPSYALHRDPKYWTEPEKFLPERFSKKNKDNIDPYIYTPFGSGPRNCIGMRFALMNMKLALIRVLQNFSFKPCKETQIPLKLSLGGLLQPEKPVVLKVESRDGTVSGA

In the case of `COC(=O)Nc1nc2ccccc2[nH]1`, in test [1], the Potency is > 92 µM (inactive). For the same compound, the Potency result in [2], in [5], in test [6], in test [7], in test [8] and in [9] was “inactive” throughout. For the same compound, in [10], the Potency entry was “inactive”. Further, the caspase-3 activation in [3] was 10.9% (inactive). Moreover, the compound was called inactive in [4] and in [14]. Further, the max response is 1.76% in test [11] and -21.4% (inactive) in test [12]. Also, the activity change % (negative = inhibition) in [13] is -22.5% (inactive) and -22.8% (inactive).

With `COc1cc(-c2ccc(N)c(OC)c2)ccc1N`, the Potency in test [1] is > 92 µM (inactive); in test [16] it was 12.6 µM (active). Moreover, the Potency result in test [2], in [17], in test [18], in test [5], in test [19] and in test [6] was “inactive” in each case. In addition, the Potency result in [7], in test [8], in test [9] and in [10] was “inactive” each time. The call in test [15] and in test [4] was inactive. In addition, the caspase-3 activation in test [3] was -0.124% (inactive). Also, the max response is 8.08% and -9.67% in test [20]; 0.0176% and -5.1% in test [11]; -9.81% (inactive) and -21.9% (inactive) in test [12]. The activity change % (negative = inhibition) in test [13] was 4.52% (inactive) and 5.28% (inactive) and -5.71% (inactive).

In the case of `O=C(O)c1cccc(Cl)c1`, the Potency in test [1] is > 92 µM (inactive). In addition, the Potency result in test [2], in test [16], in test [17], in [18], in test [5] and in [19] was “inactive” in each case. For the same compound, the Potency result in [6], in [7], in test [8], in test [9] and in [10] was “inactive” throughout. Moreover, the outcome in test [15], in test [4] and in test [14] was inactive. Moreover, the caspase-3 activation in test [3] is -2.79% (inactive). Further, the max response in test [20] is -9.83%. Moreover, in [13], the activity change % (negative = inhibition) is 7.72% (inactive).

For the compound `Clc1ccc(C(Cl)(Cl)Cl)c(Cl)c1`, the Potency in test [1] was > 92 µM (inactive). Moreover, the Potency entry in [2], in test [17], in test [18], in test [5], in [19] and in test [6] was “inactive” throughout. The Potency result in [7], in test [8], in test [9] and in test [10] was “inactive” each time. The outcome in test [15], in [4] and in test [14] was inactive. For the same compound, in test [3], the caspase-3 activation is -1.19% (inactive). The max response in test [20] is -5.84%; in test [11], -9.41%; in [12], 8.02% (inactive). Besides, in [13], the activity change % (negative = inhibition) was 16.5% (inactive).
